Shown are actives, neighbours in structure and some others; about 21% of the full set was active somewhere.
Pf growth 48h – Primary qHTS for delayed death inhibitors of the malarial parasite plastid, 48 hour incubation. 5.9% of 310,000 active. P. falciparum luciferase growth in erythrocytes, 48 h. Potency, µM (top dose mostly 28.7 µM), for the others: top-dose activity change, negative = inhibition, most hits filed as inhibitors. AID 504832, 2011; note: potency is the fitted concentration of half-maximal effect; % is set by controls: 0 for no effect and ±100 for the full control effect
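Compounds are pin-transferred into medium, infected erythrocytes (2% hematocrit, 0.1% parasitemia final) are added, and plates sit one parasite generation at 37 C in 5% CO2. Detection reagent is then added and luminescence measured.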
CHX counter – Cycloheximide Counterscreen for Small Molecule Inhibitors of Shiga Toxin; cell reporter, cycloheximide protein synthesis inhibition counterscreen; 12% of 300,000 active; max response, %; in the data active = max response mostly above about 13%, no sharp cut-off; inactive = mostly below about 14%; note: read at 38.3 µM for the half of the compounds with a filed dose; 0% is about no effect
Shiga inhibitor – A qHTS for Small Molecule Inhibitors of Shiga Toxin. Vero cells, Shiga toxin protein synthesis inhibition reporter. inhibition, % at 38.7 µM. 9.2% of 290,000 active. AID 2315, 2010; in the data active = inhibition mostly above about 28%, no sharp cut-off; inactive = mostly below about 43%; note: 0% is about no effect
Pf growth 96h – Primary qHTS for delayed death inhibitors of the malarial parasite plastid, 96 hour incubation. P. falciparum luciferase reporter growth, 96 h. Potency, µM (titrated, usually from 28.7 µM), without a hit: top-dose activity change, negative = inhibition, usual class: inhibitors. 6.9% of 320,000 active; note: potency is the fitted concentration of half-maximal effect; % is set by controls: 0 for no effect and ±100 for the full control effect
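Two parasite generations (96 h, 37 C, 5% CO2) of compound exposure in infected erythrocytes (0.05% parasitemia, 2% hematocrit). Luciferase-reporter P. falciparum; decreased luminescence indicates inhibited growth, aimed at apicoplast-acting delayed death.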
An asterisk follows results filed as active. Unless noted, calls come from the whole dose curve; as a rule, active = well fitted inhibition curve with a large enough effect; inconclusive = small, poorly fitted or top-dose-only effect, or another doubt; inactive = no such curve, though single readings can be large or run the other way.

`CCN1CCN(C(=O)c2cn(CCOC)c(=O)c3c2c2ccccc2n3C)CC1` gave Pf growth 48h 3.3%, CHX counter 3.8, Shiga inhibitor 13.0 and Pf growth 96h inconclusive.
CN(CC(=O)Nc1ccc(Cl)cc1)C(=O)CNC(=O)Cc1cccc2ccccc12 was read as Pf growth 48h -18.7% and Pf growth 96h -18.5%.
For COc1ccc(-c2csc3nc(C)nc(N4CCCCC4)c23)cc1OC the results were Pf growth 48h inconclusive, CHX counter 7.4, Shiga inhibitor 27.6 and Pf growth 96h 4.65µM*.
`COc1ccc(-c2csc(=Nc3ccccc3)n2CCO)cc1` gave Pf growth 48h 8.3%, CHX counter 16.0*, Shiga inhibitor 41.4* and Pf growth 96h -0.9%.
For O=C(COC(=O)CCc1ccc(S(=O)(=O)N2CCOCC2)cc1)NC(=O)NC1CCCCC1 the results were Pf growth 48h 7.9%, CHX counter -2.0, Shiga inhibitor -9.0 and Pf growth 96h 3.8%.
`O=C(COC(=O)c1cc([N+](=O)[O-])ccc1N1CCOCC1)NCc1ccc(Cl)cc1Cl` gave Pf growth 48h -5.2%, CHX counter -0.9, Shiga inhibitor 7.9 and Pf growth 96h -27.6%.
For CCOC(=O)N1CCN(C(=O)c2ccc3nc(N4CCC(C)CC4)sc3c2)CC1 the results were Pf growth 48h inconclusive, CHX counter 23.8*, Shiga inhibitor 41.9* and Pf growth 96h 163.5%.
`CCN1CCc2c(C#N)c(N3CCOCC3)nc(NCc3ccccc3)c2C1` gave CHX counter -6.4, Shiga inhibitor -10.5 and Pf growth 96h 18.1%.
For COc1cc(NS(=O)(=O)c2ccc(Nc3nc(-c4cccc([N+](=O)[O-])c4)cs3)cc2)nc(OC)n1 the results were Pf growth 48h -11.6%, CHX counter -2.1, Shiga inhibitor -2.2 and Pf growth 96h inconclusive.
Screening Cc1ccc(N(Cc2cc3ccccc3[nH]c2=O)C(=O)c2cccs2)cc1C returned Pf growth 48h 11.7µM*, CHX counter 1.0, Shiga inhibitor -13.3 and Pf growth 96h inconclusive.
Screening CCCCC(=O)Nc1ccc(NC(=O)c2ccc3c(c2)OCO3)cc1OC returned Pf growth 48h 49.7%, CHX counter 12.9, Shiga inhibitor 14.2 and Pf growth 96h inconclusive.
Screening CCOC(=O)C1CCCN(CCC(=O)Nc2cc(OC)ccc2OC)C1 (stereo not given) returned Pf growth 48h -123.3%, CHX counter -3.1, Shiga inhibitor -7.2 and Pf growth 96h inconclusive.
For CCCC[n+]1ccn(-c2nc3c([N+](=O)[O-])cccc3n2C)c1 the results were Pf growth 48h 13.1µM*, CHX counter 1.0, Shiga inhibitor -5.0 and Pf growth 96h 2.08µM*.
Screening N#Cc1cc(-c2ccccc2)oc1/N=C/c1ccccc1O returned Pf growth 48h inconclusive, CHX counter 28.9*, Shiga inhibitor 18.3 and Pf growth 96h -7.4%.
For Cc1ccc(C)c(S(=O)(=O)N2CCN(C(=O)CSc3ccccc3F)CC2)c1 the results were Pf growth 48h inconclusive, CHX counter -2.8, Shiga inhibitor -3.3 and Pf growth 96h 14.7µM*.
`O=C(CSc1nc2ccccc2o1)Nc1ccc(N2CCOCC2)c(Cl)c1` gave Pf growth 48h 136.1%, CHX counter 53.1* and Shiga inhibitor 81.3*.
`COc1ccc(C2C(C(=O)Nc3cccc(OC)c3)c3ccccc3C(=O)N2C)cc1` (stereo not given) gave Pf growth 48h inconclusive, CHX counter 1.7, Shiga inhibitor -5.3 and Pf growth 96h 1.4%.
For COc1ccc(/C(C)=N/NC2=NCCN2)cc1Cl the results were Pf growth 48h 4.65µM*, CHX counter -3.3, Shiga inhibitor 2.7 and Pf growth 96h 3.7µM*.
`Cc1ccc(C(=O)c2cc3ccccc3o2)cc1` gave Pf growth 48h 272.4%, CHX counter 55.1*, Shiga inhibitor 93.0* and Pf growth 96h inactive.
NS(=O)(=O)c1ccc(CCNC(=O)c2cc3ccccc3oc2=O)cc1 was read as Pf growth 48h 35.1%, CHX counter 1.8 and Pf growth 96h inconclusive.
For CC(C)(C)NC(=S)NC(=O)C12CC3CCC(CC(C3)C1)C2 the results were Pf growth 48h 10.4µM*, CHX counter -3.2, Shiga inhibitor -9.1 and Pf growth 96h 0.0%.
`COc1cccc(C(=O)N2CCN(Cc3nc(CC4CC4)no3)CC2)c1` gave Pf growth 48h 9.6%, CHX counter -1.2, Shiga inhibitor 20.9 and Pf growth 96h 17.5%.
Screening CC(=O)N1CCc2cc(S(=O)(=O)CCC(=O)Nc3ccccc3F)ccc21 returned Pf growth 48h 6.0%, CHX counter -5.3, Shiga inhibitor -4.8 and Pf growth 96h -11.1%.
`CCOc1ncccc1C(=O)OCC(=O)Nc1nnc(-c2ccccc2)o1` gave Pf growth 48h inconclusive and Pf growth 96h -27.8%.
`Cc1ccc(N2C(=O)c3ccccc3C2C(=O)c2cc(C)ccc2O)cc1` (stereo not given) gave Pf growth 48h 2.62µM*, CHX counter 39.8*, Shiga inhibitor active and Pf growth 96h 2.62µM*.
`O=C(NCCc1cccnc1)C1CCC(=O)N(CCc2cccc(F)c2)C1` (stereo not given) gave Pf growth 48h 36.9%, CHX counter 10.0, Shiga inhibitor 1.6 and Pf growth 96h inconclusive.
Screening Cc1ccc(O)c(C(CC(=O)NC(C)C)c2ccccc2)c1 (stereo not given) returned Pf growth 48h -19.4%, CHX counter -2.2, Shiga inhibitor -10.2 and Pf growth 96h 13.1µM*.
Screening Cc1ccc(S(=O)(=O)N2CCOCC2)cc1NC(=O)CSc1ccccn1 returned Pf growth 48h 179.2%, CHX counter -2.5, Shiga inhibitor -25.0 and Pf growth 96h 2.3%.
Screening Fc1cccc2sc(Nc3nnc(-c4ccco4)o3)nc12 returned Pf growth 48h -18.3%, CHX counter 39.9*, Shiga inhibitor 171.1* and Pf growth 96h -19.5%.
For COc1ccc(/C=N/NC(=O)c2ccco2)cc1Cn1nc(C)c([N+](=O)[O-])c1C the results were Pf growth 48h inconclusive, CHX counter 8.8, Shiga inhibitor -10.2 and Pf growth 96h -0.4%.
Screening S=C(Nc1ccc2c(c1)OCO2)N1CCN(Cc2ccco2)CC1 returned Pf growth 48h 49.9%, CHX counter 20.1*, Shiga inhibitor 28.0* and Pf growth 96h 399.2%.
Screening COC(=O)c1cc(S(=O)(=O)N2CCCCCC2)cn1C returned Pf growth 48h 5.5%, CHX counter -1.9, Shiga inhibitor -9.7 and Pf growth 96h 3.0%.
`COC(=O)CSC(C(=O)Nc1ccc(C)c(C)c1)c1ccccc1` (stereo not given) gave Pf growth 48h 0.9%, CHX counter 19.4, Shiga inhibitor 44.0* and Pf growth 96h 0.0%.
For CCOC(=O)N1CCN(Cc2nc(-c3cccc(C)c3)no2)CC1 the results were CHX counter 11.9, Shiga inhibitor 14.4 and Pf growth 96h 6.2%.
Cc1[nH]n(-c2ccccc2)c(=O)c1/C=N/N1C(=O)c2ccc3c4c(ccc(c24)C1=O)CC3 was read as Pf growth 48h -4.5%, CHX counter -0.6, Shiga inhibitor -8.2 and Pf growth 96h -26.6%.

Bioassay records (PubChem BioAssay)
